What was measured:
Assay type in all cases: functional
[1] = tested on: Plasmodium falciparum; test: GSK_TCMDC: Inhibition of Plasmodium falciparum 3D7 in whole red blood cells, using parasite LDH activity as an index of growth. Test compounds present at 2uM
[2] = tested on: Plasmodium falciparum; test: GSK_TCMDC: Inhibition of Plasmodium falciparum Dd2 in whole red blood cells, using parasite LDH activity as an index of growth. Test compounds present at 2uM
[3] = tested on: HepG2; test: GSK_TCMDC: Percent inhibition of human HepG2 cell line. Test compounds present at 10uM.

SMILES: COc1cc2c(c(Cl)c1OC)CCN(C(=O)C(F)(F)F)CC2c1ccccc1 (stereo not given)
- Inhibition [1]: 100%
- Inhibition [2]: 100%
- Inhibition [3]: 7%

SMILES: CC(C)(C)c1ccc(CN2CCC(CNC(=O)c3cc(-c4ccccc4Cl)cs3)C2)cc1.O=C(O)C(F)(F)F (stereo not given)
- Inhibition [1]: 100%
- Inhibition [2]: 56%
- Inhibition [3]: 33%

SMILES: Cl.c1cc(-c2cc3ccc(C4=NCCN4)cc3[nH]2)ccc1C1=NCCN1
- Inhibition [1]: 97%
- Inhibition [2]: 99%
- Inhibition [3]: 15%

SMILES: O=C(NCCN1CCCC1)c1cccc(-c2ccc(-c3nc4cc(C(F)(F)F)ccc4[nH]3)cc2)c1
- Inhibition [1]: 100%
- Inhibition [2]: 99%
- Inhibition [3]: 34%

SMILES: COc1cc2nc(NCCc3ccccc3)nc(NC(C)c3ccccc3)c2cc1OC (stereo not given)
- Inhibition [1]: 99%
- Inhibition [2]: 100%
- Inhibition [3]: 9%

SMILES: CN1CCN(c2cc(NC(=O)c3ccc(-c4ccc(Cl)cc4)cc3)ccc2Cl)CC1
- Inhibition [1]: 99%
- Inhibition [2]: 33%
- Inhibition [3]: 30%

SMILES: Cc1cccc2nc(-c3cccc(-c4ccc(NC(=O)Nc5ccsc5)cc4)c3)[nH]c12
- Inhibition [1]: 100%
- Inhibition [2]: 99%
- Inhibition [3]: 27%

SMILES: CCc1cc(N2CCN(c3ccccc3F)CC2)nc(SCc2ccc(C(=O)NC3CC3)o2)n1
- Inhibition [1]: 90%
- Inhibition [2]: 94%
- Inhibition [3]: 9%

SMILES: Nc1ccc2[nH]cc(C3CCN(CC4CCN(C(=O)/C=C/c5ccc(Cl)c(Cl)c5)CC4)CC3)c2n1
- Inhibition [1]: 99%
- Inhibition [2]: 97%
- Inhibition [3]: 53%

SMILES: CCOC(=O)CCCc1cc(NC2CCN(C)CC2)nc(Nc2ccc(C)cc2)n1
- Inhibition [1]: 90%
- Inhibition [2]: 12%
- Inhibition [3]: 35%

SMILES: COc1ccc(Nc2ncc3c(-c4cccc(NC(=O)c5ccccc5)c4)c[nH]c3n2)cc1OC
- Inhibition [1]: 100%
- Inhibition [2]: 95%
- Inhibition [3]: 54%

SMILES: COc1cc(F)c2ncc(Cl)c([C@H](O)CN3CCC(NCc4cc5c(cn4)OCCO5)CC3)c2c1.Cl
- Inhibition [1]: 100%
- Inhibition [2]: 49%
- Inhibition [3]: 10%

SMILES: O=C(N[C@@H](CC1CCCCC1)C(=O)NCCN1CCCC1)c1ccc(O)c(-c2cccc(C(F)(F)F)c2)c1
- Inhibition [1]: 99%
- Inhibition [2]: 55%
- Inhibition [3]: 0%

SMILES: COc1c(O)cc2oc(-c3ccc(O)cc3)cc(=O)c2c1O [HISPIDULIN]
- Inhibition [1]: 96%
- Inhibition [2]: 0%
- Inhibition [3]: 6%

SMILES: O=C(NC1CCN(Cc2ccc3c(c2)OCCO3)CC1)c1ccc(-c2cccc(Cl)c2)s1.O=C(O)C(F)(F)F
- Inhibition [1]: 93%
- Inhibition [2]: 9%
- Inhibition [3]: 46%

SMILES: COCCN1CCN(Cc2ccc(-c3cccc(-c4nc5ccccc5[nH]4)c3)cc2)CC1.O=C(O)C(F)(F)F
- Inhibition [1]: 93%
- Inhibition [2]: 10%
- Inhibition [3]: 32%

SMILES: CN(C)S(=O)(=O)c1ccc(Nc2nc(NCCC3C=NC=N3)nc3cc[nH]c(=O)c23)cc1 (stereo not given)
- Inhibition [1]: 96%
- Inhibition [2]: 63%
- Inhibition [3]: 8%

SMILES: O=C(Nc1ccc(-c2nc3ccccc3[nH]2)cc1)c1ccc(N2CCOCC2)c([N+](=O)[O-])c1
- Inhibition [1]: 100%
- Inhibition [2]: 28%
- Inhibition [3]: 47%

SMILES: O=C(Nc1ccc(Cl)c(C(F)(F)F)c1)NC1CCN(CCCCCNC(=O)C2CC2c2ccc(Cl)c(Cl)c2)CC1 (stereo not given)
- Inhibition [1]: 100%
- Inhibition [2]: 41%
- Inhibition [3]: 79%

SMILES: CCc1cn(CCS(C)(=O)=O)c2ccc(C(=O)N[C@@H](Cc3ccccc3)[C@H](O)CNC(C)(C)CCCC(C)C)cc12.O=CO
- Inhibition [1]: 87%
- Inhibition [2]: 96%
- Inhibition [3]: 16%

SMILES: Cc1ccc(NC(=O)c2cn(-c3ccccc3)nc2-c2ccc(F)cc2)cc1[N+](=O)[O-]
- Inhibition [1]: 92%
- Inhibition [2]: 38%
- Inhibition [3]: 6%

SMILES: COc1ccccc1C1CCN(C2CCC(NC(=O)/C=C/c3cccc(C(F)(F)F)c3)CC2)CC1 (stereo not given)
- Inhibition [1]: 99%
- Inhibition [2]: 34%
- Inhibition [3]: 38%

SMILES: CN1CCN(Cc2ccc(-c3ccc4c(Nc5ccc(Cl)cc5F)ccnc4c3)o2)CC1
- Inhibition [1]: 100%
- Inhibition [2]: 100%
- Inhibition [3]: 47%

SMILES: Cl.N=C(N)c1ccc(Nc2nc(Nc3ccc(-c4ccccc4)cc3)ncc2[N+](=O)[O-])cc1
- Inhibition [1]: 99%
- Inhibition [2]: 35%
- Inhibition [3]: 11%

SMILES: O=C(Nc1ccncc1)c1cn(-c2ccccc2)nc1-c1cccs1
- Inhibition [1]: 98%
- Inhibition [2]: 10%
- Inhibition [3]: 7%

SMILES: CN1CCN(CCc2ccc3nc(-c4csc(Cc5cc(Cl)ccc5OCc5ccccc5)n4)[nH]c3c2)CC1
- Inhibition [1]: 100%
- Inhibition [2]: 97%
- Inhibition [3]: 30%

SMILES: CCOc1cc(C(=O)NCCc2ccc(Cl)c(Cl)c2)ccc1-c1nc2cc(Cl)ccc2[nH]1
- Inhibition [1]: 100%
- Inhibition [2]: 47%
- Inhibition [3]: 9%

SMILES: Cc1cc(N2C(N)=NC(N)=NC2(C)C)ccc1Cl.Cl
- Inhibition [1]: 95%
- Inhibition [2]: 0%
- Inhibition [3]: 66%

SMILES: CS(=O)(=O)c1ccc(CNCc2ccc(-c3ccc(-c4nc5cc(F)ccc5[nH]4)s3)cc2)cc1.O=C(O)C(F)(F)F
- Inhibition [1]: 100%
- Inhibition [2]: 97%
- Inhibition [3]: 22%

SMILES: COc1cc(NC(=O)/C=C/c2ccc(-c3ccccc3)cc2)ccc1OCCN(C(C)C)C(C)C.Cl
- Inhibition [1]: 94%
- Inhibition [2]: 62%
- Inhibition [3]: 58%

SMILES: O=C(Nc1ccc(N2CCN(Cc3ccccc3)CC2)cc1)c1cccs1.O=C(O)C(F)(F)F
- Inhibition [1]: 87%
- Inhibition [2]: 86%
- Inhibition [3]: 0%

SMILES: CS(=O)(=O)c1ccc(CCNCc2ccc(-c3ccc(CNC4Cc5ccccc5C4)cc3)nc2)cc1.O=C(O)C(F)(F)F
- Inhibition [1]: 100%
- Inhibition [2]: 80%
- Inhibition [3]: 18%

SMILES: O=C(NC1CCCCN(Cc2ccccc2O)C1)c1ccc(-c2ccccc2)cc1.O=C(O)C(F)(F)F (stereo not given)
- Inhibition [1]: 97%
- Inhibition [2]: 61%
- Inhibition [3]: 21%

SMILES: CCCCCCNC(=O)C1Cc2c([nH]c3cc(Cl)ccc23)C2(CCN(Cc3ccccc3)CC2)N1 (stereo not given)
- Inhibition [1]: 90%
- Inhibition [2]: 56%
- Inhibition [3]: 21%

SMILES: CC(C)(C)c1cc(C(=O)N2CCN(c3ccc(C(F)(F)F)cn3)CC2)n(Cc2ccc(F)cc2)n1
- Inhibition [1]: 88%
- Inhibition [2]: 26%
- Inhibition [3]: 4%

SMILES: NC1CCN(c2cnn(Cc3cccc(NC(=O)Nc4ccc(-c5ccccc5)cc4)c3)c(=O)c2Cl)CC1.O=C(O)C(F)(F)F
- Inhibition [1]: 89%
- Inhibition [2]: 11%
- Inhibition [3]: 5%

SMILES: CC(Cc1ccc(NC(=O)c2ccc(NCCc3ccccc3)cc2)cc1)NCCc1cccc(Cl)c1.Cl (stereo not given)
- Inhibition [1]: 92%
- Inhibition [2]: 1%
- Inhibition [3]: 25%

SMILES: O=C(CNC(=O)c1ccc(O)cc1)Nc1cccc(-c2cccc(-c3nc4cc(C(F)(F)F)ccc4[nH]3)c2)c1
- Inhibition [1]: 96%
- Inhibition [2]: 28%
- Inhibition [3]: 63%

SMILES: Cc1[nH]c(C)c(-c2ccc(OCc3cc(C(F)(F)F)cc(C(F)(F)F)c3)nc2)c(=O)c1Cl
- Inhibition [1]: 98%
- Inhibition [2]: 96%
- Inhibition [3]: 19%

SMILES: Nc1nc(N)c2c(ccc3ccccc32)n1
- Inhibition [1]: 98%
- Inhibition [2]: 20%
- Inhibition [3]: 60%

SMILES: Cc1cc(N)c2cc(NC(=O)CCC(=O)Nc3ccc4nc(C)cc(N)c4c3)ccc2n1
- Inhibition [1]: 85%
- Inhibition [2]: 77%
- Inhibition [3]: 0%

SMILES: CC(C)c1ccc(CN2CCC(CNC(=O)c3cc(-c4cccc(C(F)(F)F)c4)cs3)C2)cc1.O=C(O)C(F)(F)F (stereo not given)
- Inhibition [1]: 99%
- Inhibition [2]: 60%
- Inhibition [3]: 36%

SMILES: O=C(Cc1c[nH]cn1)Nc1cccc(-c2cccc(-c3nc4cc(F)ccc4[nH]3)c2)c1
- Inhibition [1]: 100%
- Inhibition [2]: 97%
- Inhibition [3]: 21%

SMILES: N#Cc1ccc(-c2ccc(C(=O)NCCCCN3CCC(c4cn(CCCO)c5ccccc45)CC3)cc2)cc1
- Inhibition [1]: 98%
- Inhibition [2]: 56%
- Inhibition [3]: 31%

SMILES: CC1CN(c2cnn(Cc3cccc(NC(=O)Nc4ccc(-c5ccccc5)cc4)c3)c(=O)c2Cl)CC(C)N1.O=C(O)C(F)(F)F (stereo not given)
- Inhibition [1]: 100%
- Inhibition [2]: 67%
- Inhibition [3]: 6%

SMILES: CNC(=O)c1ccccc1Nc1nc(Nc2ccc(C(=O)O)cc2)ncc1Cl.Cl
- Inhibition [1]: 92%
- Inhibition [2]: 92%
- Inhibition [3]: 60%

SMILES: Cc1cccc2nc(-c3cccc(-c4ccc(C(=O)N5CCCCC5C(C)O)cc4)c3)[nH]c12 (stereo not given)
- Inhibition [1]: 100%
- Inhibition [2]: 91%
- Inhibition [3]: 26%

SMILES: O=C(Nc1cccc(-c2ccc(CN3CCCC3)cc2)c1)c1cccc(F)c1.O=C(O)C(F)(F)F
- Inhibition [1]: 99%
- Inhibition [2]: 17%
- Inhibition [3]: 20%

SMILES: Cl.c1ccc2nc(NCCCCCCCCNc3ccc4ccccc4n3)ccc2c1
- Inhibition [1]: 100%
- Inhibition [2]: 37%
- Inhibition [3]: 52%

SMILES: COc1ccc2[nH]ccc(=NN=Cc3cccc(Cl)c3)c2c1
- Inhibition [1]: 100%
- Inhibition [2]: 99%
- Inhibition [3]: 1%

SMILES: COC(=O)c1cc(C(O)CNC(C)CCCc2ccccc2)ccc1O.Cl (stereo not given)
- Inhibition [1]: 99%
- Inhibition [2]: 97%
- Inhibition [3]: 17%

SMILES: COc1ccc(CCNCCCCCNCCc2ccc(Cl)cc2)cc1OC.Cl
- Inhibition [1]: 100%
- Inhibition [2]: 0%
- Inhibition [3]: 32%

SMILES: O=S(=O)(Nc1ccc(CCN2CCC(N3CCCCC3)CC2)cc1)c1ccc(Cl)cc1
- Inhibition [1]: 100%
- Inhibition [2]: 18%
- Inhibition [3]: 23%

SMILES: Cn1cncc1CCN(Cc1ccc(-c2ccc(C(F)(F)F)cc2)cc1)C(=O)Cn1c(SCc2cccc(F)c2F)cc(=O)c2ccccc21
- Inhibition [1]: 99%
- Inhibition [2]: 90%
- Inhibition [3]: 24%

SMILES: Br.CC1(C)NC(N)=NC(=N)N1OCCCCOc1ccccc1
- Inhibition [1]: 95%
- Inhibition [2]: 95%
- Inhibition [3]: 60%

SMILES: CCCCCCCCCc1c(C)[nH]c2ccccc2c1=O
- Inhibition [1]: 97%
- Inhibition [2]: 96%
- Inhibition [3]: 0%

SMILES: CCCc1cc(N2CCC(N3CCCC3)CC2)nc(Nc2ccc(OC)cc2)n1
- Inhibition [1]: 94%
- Inhibition [2]: 14%
- Inhibition [3]: 15%

SMILES: O=C(NCC1CCC(C(=O)NC2CCCc3ccccc32)CC1)c1ccc(O)c(-c2ccc(Cl)c(Cl)c2)c1 (stereo not given)
- Inhibition [1]: 93%
- Inhibition [2]: 86%
- Inhibition [3]: 0%

SMILES: CC(Cc1ccc(C(=O)OCCOC(=O)c2ccc(CC(C)NCC(O)c3cccc(C(F)(F)F)c3)cc2)cc1)NCC(O)c1cccc(C(F)(F)F)c1 (stereo not given)
- Inhibition [1]: 98%
- Inhibition [2]: 86%
- Inhibition [3]: 10%

SMILES: CC1Cc2ccccc2N1S(=O)(=O)c1cc(OCC(F)(F)F)ccc1OCC(F)(F)F (stereo not given)
- Inhibition [1]: 96%
- Inhibition [2]: 95%
- Inhibition [3]: 10%

— ChEMBL document CHEMBL1157539, “Thousands of chemical starting points for antimalarial lead identification” (Nature, 2010)
